PubChem BioAssay AID1159506 (National Center for Advancing Translational Sciences (NCATS), 2015)
The full ranking holds about 59,000 sequences; the median of the read-out is about -0.00055, and the lowest 2% start at about -2. This is one part of a sample in which the lowest values are shown more often than they occur.

experiment: Identification of proteins required for the processing of the EWS-FLI1 nascent transcript; details: TC32 Ewing sarcoma NR0B1-luc vs CMV-luc (EWS-FLI1 target promoter against control promoter), 48 h; screened at 20 nM (by protocol);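 further: robust z of luciferase light less the median z of siRNAs with the same seed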
Outline: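 Parallel TC32-NR0B1-luc and TC32-CMV-luc reverse transfections with 20 nM siRNA in RPMI-1640/10% FBS, luciferase measured 48 h later. Seed-adjusted z-scores from normalized, z-score-MAD transformed data; AllStars negative and siGL4 controls on each plate.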

Sequence | seed-corrected z-score
AGUACUACCAAAGAGAUGG against TBC1D23 | 0.0728
AAUCUAUAACUCUUUGACC against MKKS | -0.508
UUCUGGAUAACAAAGUCAC against PCDH1 | 0.112
UGUUAGCUCAGUCACGUAG against GBP7 | 0.141
UUUUCGAUCAUCACCACAC against YWHAQ | -0.216
UUGUGAACUACUUCUAUCC against AKNA | 0.00206
AAGGUUGCUAUACGUGGGC against C19orf35 | -2.85
UUUGGAAUCAUCCAGGAAA against C8orf82 | 0.192
UGAAUCAAAUGAUCUGACC against RAB9A | 0.786
UGUUCAGUUGCUAAAAUGG against KLRC1 | 0.773
UCUGUUCCAAUACUGCUUG against CD209 | -0.501
UUGGGUACCUCAGUCCACA against SNRPD2 | -2.98
UUCUCUUCCAUCUCCGCCC against TNRC18 | -0.725
UCUUACAUAGGUAAUUGCC against AGTR1 | -0.402
UUUGGUCCAAAUUCACUCC against C2orf76 | -2.66
AAAGUUUAAGCAACCGUCG against RPS23P8 | 1.69
ACUAGGAUCACGACUUUCC against SLC30A9 | -0.286
UUUCUCAUCAAAGAACUCC against PPP2R1A | -0.546
UUUUCCACAACCGUAGUCA against GOLGA8G | 0.524
UUCAUGUCCAGGAUAUCCC against OBFC1 | -0.538
UCAGAGCGAUUUUCAGUAC against KCTD21 | 0.306
UGAGGGUUGAGUGUAAGUC against FUK | -0.673
UGCAUGUCGGGAUAGUUGC against GRIN2D | 0.123

Sequence | seed-corrected z-score
UCUUGUAGCGGAAAAGGCC against DUSP2 | 0.0146
UCAUAGUCGAUCACCACUG against COL23A1 | -0.458
UUAGAGCUACUGAACUGCC against DHX58 | 0.739
UAUUGAACUUCAAGGGUCG against EFTUD2 | -2.91
UUUAGAGGGACUCUUGUUU against HMGA2 | -1.74
UUCUCUUCUUUAGUCAGUG against SKA2P1 | -2.33
UUCUGAAUCAAAGUUGUUC against CBLN1 | 0.758
UCUCGUUCGGUAAUCUUCC against PPP2R2C | -0.613
UCUGGUACUCAGAAGGUCC against COPS5 | 1.12
ACAUCUAUCACAUCUAAGG against ZC3H13 | 0.428
UGUGGUUCAACAAGAAGCU against CD177 | -1.65
UCCGGAAGUACUGUCGAAG against PPP2R1A | -0.186
AAGGUAGGCAAAAUUAUCC against GALNT16 | 1.35
UUUUGAGCCUCAGCACUCC against RGL3 | -0.0402
UACUUAACCGGGAAGCUAC against NUMB | -0.172
AAGAGAUCCAGCUUCCUGC against SPEG | -0.187
UUCCUUAACCCAUCUACAG against C2orf49 | 0.273
UAUCCUUCAACCAUUCUGG against DYX1C1 | 0.0057
UAGCCAUUCUCGCUCAUGC against AZU1 | 0.88
UAAAGGUUGAGAAACUUGA against PRPF38A | -2.42
UUAUGUGAACCAUCGCAGG against CISD2 | 0.515
AUACUUGCGAUAAAGGUGC against CSGALNACT1 | -1.05
UGCUUUGUCGUAAUCUUCC against UNC45A | -0.29

Sequence | seed-corrected z-score
UGAACAUACAUCUUGAAUC against SRP19 | 0.739
UUAUUUAUUGCCGCUCAGG against SFTA2 | -2.64
AAGGUGUCGAUGUCCAUGG against MSLNL | -2.6
AUCUUGAUAGGGACCUUGG against PRAP1 | 0.654
AAAGGUUCACCACAUAGCC against SORL1 | -3.01
UUUUGUGCCUUCGUUAACC against ADAM9 | -0.742
UGUCUGAUUCAUUAUGAGC against CCDC74A | -0.71
UACCAGUCAGGGUCUUCAC against UBC | -8.62
UCUGCGGUUACUCUCCAUC against TLX1 | -0.0327
UUUCAGCUAAUGCAUUUUG against VIP | -3.11
UGGGAUCUCAGCUGUAUCC against XAGE1E | -2.37
UUAGGGAUGAACCAAGGCA against ATP6V0E1 | 0.122
UUCAGUACAUCUCUGCAGG against RDH12 | 0.532
UCCUUUACCGAUUUCAGUU against XRCC3 | -0.609
UCACCGUUCCAUUCAAGUC against IKBKB | 0.0239
UACUUGACUGAAAUGUCUC against ZNF829 | -0.616
UUCGAUAUACCAGAACCGC against LPGAT1 | -1.1
UAAGGGACAUCUAAGGAAC against MAML1 | -1.38
AAUGAGUAAAAAGUGAAUU against HTN1 | -0.556
AAUGUUCCUAUUUAUUUCG against RNF214 | -0.629
UUUAUUUAGGGAGCUCCAG against ETHE1 | 0.835
UCUCUUGAGAGCGCGGUUG against RGS8 | 1.31
ACCCUUAUGAAUUACACCC against PSMD1 | -4.24

Sequence | seed-corrected z-score
UCUGGAACUAUUUACUCGG against NEMP1 | -14.8
UGAUUGUUGACUGACGAUG against DMXL1 | 1.23
UCUAGACCUAUGGACAGUC against WDFY2 | -0.0809
UACACUUGAGUUGACGACC against LOC642335 | 0.105
AUAGGUCUGAAUGAGCUGC against PLCD3 | -0.512
UCCCAGACUUUGACCAUGC against WDR38 | -2
ACAUCAUCCACUUCGUUCC against UNC93B1 | -3.19
UUAGCAUGCAAAAUCGCCC against CWC22 | -3.73
UGACUAAUAAGAAUGCCCG against SLC2A2 | -0.863
UAAAUUUGUCGAGUUGCUC against CFAP99 | 0.485
UUUGCGAUCUUCGAAGCCC against REEP3 | -0.668
UUUCAGCUUCUUGUACUGG against ROCK1P1 | -2.99
AUUAACAUAAUCUUGAUCC against CCNL2 | -4.87
UUAACUUGUUGUAUUGCUG against CCDC109B | 1.36
UCAAGUUACAGGUUCGGGC against DRG1 | 1.09
UACAGUACAAACAAGGCUG against CEBPA | -0.377
UCCGUGCACAUCUUAUAGG against HMG20B | 0.0817
UAUCCCAAUACAAAGUACU against RCE1 | -1.06
UUCGUUCCAACAUAGGCUG against AGBL1 | -2.49
UAACUUAGAAUUCCAUUUU against DMRTA2 | 0.067
UCAGGUGUAGGAUUCCGAC against XAGE2 | -2.85
AAACUUUCUCCUUAAGGCC against PRR11 | -0.21
UCAUCCUCCAGGAUCAUGG against ZSCAN2 | -0.868

Sequence | seed-corrected z-score
UGAAUAAUGAAGUAUCCUG against AMPH | -0.174
UUUGGUAUCUCCGACCACC against UCP2 | 0.898
UUUGGGUAGAGGCCGAAUG against DNAJC13 | -2.18
UAAUUGACCAGCUUACUAC against PRAMEF2 | 1.04
AAAUCGUUAGUUGAGGAGC against USP53 | 0.292
UUCACUUUCAGAUCGGGAC against C18orf25 | -1.35
AUCACGUUUAUGUCCAUUG against BMPER | -0.464
UCUUCACGCAGUAUCUUUC against SLC25A13 | 1.22
UCCGUUUUCCACGUAGUGC against FRMD1 | -0.836
AAUCUUGUUAUGCUCAUGG against ZBTB47 | -0.317
UGUCAAACUGGUGCUGUUG against NAGLU | -0.208
AAGCAUGUUGGUAACCUCG against PLA2G3 | -2.04
UUGGGUUCUACAAGCUUCC against SDE2 | -0.135
AUAUCGAACAGUUUGGUAC against CTDNEP1 | 0.928
AAUCAUGCCCUUUUUGUGG against FPR2 | -2
AAUAGCUGCAUAACUGUCU against CLTA | -3.36
UGCCCAUCCACAUUGUCCU against REXO1 | -0.116
UCAAUGCAAAGGAACACUC against ARFGAP3 | -0.0755
UUGAGUUCCAAGAGGACCC against TPBG | 0.978
UCGGUAUUCAAACCCUUCG against HIRA | 0.423
AUAGAAUCGAUGGAAGUCC against CAMK2A | 0.247
UUAGAAGCCCGCGUGAUGU against HS6ST3 | 0.236
UAAGGUGUGAACUAUAAGG against ZNF267 | -0.0939

Sequence | seed-corrected z-score
UAAAUUUGCCCUGCUCUUG against OR2B11 | 0.408
AAAGCUAUUAUCAUGUAGG against SLC35B3 | 0.789
UCCAUUCCUAUACUAGUCC against ABCG2 | -0.43
UUUGGCAAGACUUAACUUG against SCGB1D2 | 0.678
UUUGGGUCAACGGUGAGGU against KIAA2012 | 0.316
UCAAAGUCGAUUUCAAUCU against BRD4 | -2.4
AUGAUGUUCCUUGAAGUUC against DHRS2 | -0.594
UAGUAUCAAAUAUCCAGAC against TMEM60 | 0.0266
UUUGGAGCUUGGGAAUUGC against ARHGAP27 | -0.993
UUCUUGUACUGCACCAUCU against PHLDA1 | 2.51
AAAGAAGGAAUUGAGAUUC against RAPGEF3 | 0.508
UCAUAGCAAAGGAUCAGCC against CDC42BPB | -3.29
UACCUUUUAUCCUGGGUUG against LOC285423 | -2.09
UAGCAUGAAACUUUUGUUG against STK35 | 0.199
AGGAAUACAAGUCAUAUGC against TFB2M | 0.916
UUUCCUUCCAACUCUGCGC against ZNF835 | -1.63
UAUGAGUCCACAAUUGAUC against TMEM19 | -11
UUAGCAUCCACGAUACCAC against CFAP47 | 0.706
